In PMC5540273 (PLoS ONE, 2017):

System: T1, PIK4CB
T1 construct: gene PI4KB
Details: concentration: 1 μM, replicates: in singlicate; n = 1
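Note: KINOMEscan kinase panel screen.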

Row | Compound | %Inh [%]
1 | Cc1cccc(-c2nc(Nc3ccc4ncsc4c3)c3ccccc3n2)n1 [GW867588] | 28
2 | CCc1nc(-c2cccc(C)c2)c(-c2ccnc(NCc3ccccc3)c2)s1 | 0
3 | COc1cc2ncn(-c3cc(OCc4sccc4Cl)c(C(N)=O)s3)c2cc1OC [GSK448459] | 0
4 | Cc1c2ccc(N(C)c3ccnc(Nc4cccc(S(N)(=O)=O)c4)n3)cc2nn1Cc1ccccc1.Cl.Cl [GW787226] | 0
5 | Nc1nc(-c2ccc3c(N)n[nH]c3c2)cc(N2CCCC2)n1 [GSK2227430] | 14
6 | COCCNC(=O)c1ccc(-c2cc(C(=O)NC3CC3)cc(F)c2C)cc1 [GW868318] | 40
7 | COc1ccc(Nc2nccc(N3CCC(NC(=O)Nc4cc(C)ccc4C)C3)n2)cc1 (centres unmarked) [GSK1379741] | 23
8 | COc1ccc(CNC(=O)NC2CCN(c3ccnc(Nc4ccc(OC)cc4)n3)C2)cc1 (centres unmarked) [GSK1379727] | 2
9 | COc1ccc(Nc2ncc(C#N)c(Nc3ccccc3C(N)=O)n2)cc1N1CCN(C)CC1.Cl [GSK1558669] | 15
10 | O=c1cc(N2CCOCC2)nc2n(Cc3cccc(C(F)(F)F)c3)ccn12 [GSK2297543] | 0
11 | NS(=O)(=O)c1cccc(-c2ccc3nccc(-c4cccc(S(N)(=O)=O)c4)c3c2)c1 [GW867253] | 99.1
12 | c1ccc(-c2cc(-c3c[nH]nc3-c3ccccn3)ccn2)cc1 [GW576604] | 0
13 | Cc1nnc(-c2ccc(C)c(-c3ccc(C(=O)Nc4ccc(NS(C)(=O)=O)cc4)cc3)c2)o1 [GW702865] | 0
14 | N#Cc1ccc(-c2cc(-c3c[nH]nc3-c3ccccn3)ccn2)cc1 [GW693028] | 0
15 | NS(=O)(=O)CCc1cccc(Nc2nccc(-c3c(-c4cccc(NC(=O)c5c(F)cccc5F)c4)nn4ccccc34)n2)c1 [GSK336735] | 0
16 | Cc1ccc(C(=O)NCC(N)=O)cc1-n1c(C)cc(OCc2ccc(F)cc2F)c(Br)c1=O | 0
17 | O=C1Cc2cc(Nc3nc(NCc4cccc(S(=O)(=O)C(F)(F)F)c4)ncc3C(F)(F)F)ccc2N1 | 4
18 | O=c1cc(N2CCOCC2)nc2n(Cc3cccc4ccccc34)ccn12 [GSK2333389] | 6

Row | Compound | %Inh [%]
19 | Fc1ccc(-c2ncn(CCCN3CCOCC3)c2-c2cccnc2)cc1 [SB-211743] | 17
20 | Cc1cccc(Cn2ccn3c(=O)cc(N4CCOCC4)nc23)c1 [GSK2297542] | 0
21 | COc1ccc(Nc2nccc(N3CCC(NC(=O)Nc4cccc(C(C)=O)c4)C3)n2)cc1 (centres unmarked) [GSK1379731] | 0
22 | Cc1ccc(NC(=O)c2ccnc(N3CCN(C)CC3)c2)cc1-c1ccc(C(=O)NCC2CC2)cc1 [GW775604] | 0
23 | O=C(c1ccc(-c2cc(-c3c[nH]nc3-c3ccccn3)ccn2)cc1)N1CCOCC1 [GW812171] | 8
24 | COC(=O)Nc1nc2cc(Oc3ccc(NC(=O)Nc4cc(F)ccc4F)cc3)ccc2[nH]1.Cl [GW701424] | 0
25 | c1ccc(-c2n[nH]cc2-c2ccnc3ccccc23)nc1 [GW271431] | 0
26 | CN1c2ccc(CNc3ccc(F)cc3)cc2-c2c(cnn2C)S1(=O)=O | 0
27 | CC(C)(C)n1cnc2c(N)ncnc21 [SKF-97359] | 25
28 | Cc1nnc(-c2ccc3occ(-c4ccc(C(C)O)cc4)c3c2)o1 (centres unmarked) | 0
29 | Cc1nnc(-c2ccc3ncc(-c4ccc(S(C)=O)cc4)n3c2)o1 (centres unmarked) | 0
30 | Nc1nccc(-c2c(-c3ccc(F)cc3)ncn2C2CCN(CC(F)(F)F)CC2)n1 [SB-236560] | 46
31 | O=c1cc(N2CCOCC2)nc2n(Cc3cccc(Cl)c3Cl)c(C3CC3)nn12 [GSK2358994] | 0
32 | O=C(NCCCN1CCOCC1)c1cccc(Nc2nccc(Nc3ccc(Oc4ccccc4)cc3)n2)c1 [GW663929] | 21
33 | CSc1ccc(-c2cc3ncnc(SCC(=O)O)c3s2)cc1 | 0
34 | CN(C(=O)c1ccc(-c2cc(-c3c[nH]nc3-c3ccccn3)ccn2)cc1)C1CCOCC1 [GW810083] | 40
35 | CCc1ccnc(/C=C/c2n[nH]c3cc(Sc4ccccc4C(=O)NC)ccc23)c1 | 0
